Test results: PMC4336329 (PLoS ONE, 2015)
The whole screen tested about 310,000 compounds, of which about 14,000 (4.5%) showed an effect of 50% or more. Effects have a minus sign here. The sample holds strong results, similar compounds and a random draw of the others, so the mix is not that of the screen.

These compounds were tested against human ether-à-go-go-related gene (hERG) potassium channel (human, UniProt Q12809) (assay: primary screen, population patch clamp on CHO cells stably expressing hERG; higher = less effect of the substance).
Chain of human ether-à-go-go-related gene (hERG) potassium channel (Q12809 whole entry, looked up): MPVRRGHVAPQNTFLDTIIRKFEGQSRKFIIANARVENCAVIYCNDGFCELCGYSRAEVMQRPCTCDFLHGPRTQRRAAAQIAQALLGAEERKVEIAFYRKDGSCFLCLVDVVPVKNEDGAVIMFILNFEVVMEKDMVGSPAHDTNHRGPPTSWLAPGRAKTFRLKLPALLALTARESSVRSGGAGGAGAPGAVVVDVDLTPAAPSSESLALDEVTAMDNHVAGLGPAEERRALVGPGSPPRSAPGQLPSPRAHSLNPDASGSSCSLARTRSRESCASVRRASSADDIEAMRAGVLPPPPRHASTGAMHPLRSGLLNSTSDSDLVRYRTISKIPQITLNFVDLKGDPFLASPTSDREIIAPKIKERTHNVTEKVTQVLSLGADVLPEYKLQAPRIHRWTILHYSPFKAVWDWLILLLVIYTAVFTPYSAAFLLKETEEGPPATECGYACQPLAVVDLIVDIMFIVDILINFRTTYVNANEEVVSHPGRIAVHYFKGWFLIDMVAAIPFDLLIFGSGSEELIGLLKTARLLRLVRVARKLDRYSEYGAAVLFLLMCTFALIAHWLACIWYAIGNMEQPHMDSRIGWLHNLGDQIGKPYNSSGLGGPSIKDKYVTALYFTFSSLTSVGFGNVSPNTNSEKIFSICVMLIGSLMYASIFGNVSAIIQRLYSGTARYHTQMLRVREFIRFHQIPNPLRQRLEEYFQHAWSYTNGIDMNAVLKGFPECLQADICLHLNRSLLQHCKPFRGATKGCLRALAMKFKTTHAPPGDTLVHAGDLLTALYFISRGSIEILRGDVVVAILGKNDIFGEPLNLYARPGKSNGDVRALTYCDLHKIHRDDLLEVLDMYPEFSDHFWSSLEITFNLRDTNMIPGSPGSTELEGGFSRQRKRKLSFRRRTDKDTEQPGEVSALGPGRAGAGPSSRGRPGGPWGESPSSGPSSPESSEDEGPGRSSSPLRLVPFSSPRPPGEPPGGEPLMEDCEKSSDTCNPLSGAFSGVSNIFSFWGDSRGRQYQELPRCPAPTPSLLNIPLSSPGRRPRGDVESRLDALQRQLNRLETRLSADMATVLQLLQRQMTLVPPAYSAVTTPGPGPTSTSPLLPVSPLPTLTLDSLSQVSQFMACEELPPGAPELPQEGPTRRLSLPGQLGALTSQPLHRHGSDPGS
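Note: peak tail current of the secondary pulse compared with the same well before compound.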

For Cc1ccc2nc(NC(=O)c3ccc(-c4nc5ccccc5s4)s3)sc2c1, which “hERG current change (%, negative = inhibition) at 10uM” value is on record?
Its value is 0.614%.

With COCCn1c(-c2cccc([N+](=O)[O-])c2)nc2c1c(=O)[nH]c(=O)n2Cc1ccccc1 as the compound, how does the “hERG current change (%, negative = inhibition) at 10uM” value read?
The value was -84.2%.

For O=C(NNC(=O)C1COc2ccccc2O1)c1cccc([N+](=O)[O-])c1 (stereo not shown), which “hERG current change (%, negative = inhibition) at 10uM” value is on record?
Its value is -7.35%.

For CCc1ccc(S(=O)(=O)NCCc2cn3ccccc3n2)s1, which “hERG current change (%, negative = inhibition) at 10uM” value is on record?
Its value is -29.5%.

COc1ccc(NC(C)=O)cc1NC(=O)CN1CCN(CC(=O)Nc2ccc(Cl)cc2)CC1 was tested. Which “hERG current change (%, negative = inhibition) at 10uM” value did it give?
Its value is -69.8%.

How did the “hERG current change (%, negative = inhibition) at 10uM” value turn out when Cc1ccccc1-c1cc(C(=O)NCc2cccs2)n(CC2CC(c3cccnc3)=NO2)n1 (stereo not shown) was run?
The value was -26.2%.

With Cc1noc(C)c1C(=O)Nc1ccccc1C(=O)NCCc1ccccc1 as the compound, how does the “hERG current change (%, negative = inhibition) at 10uM” value read?
The value was 8.93%.

CCOC(=O)C1CCCN(C(=O)c2cc(-c3ccc(C)cc3)nc3ccccc23)C1 (stereo not shown) was tested. Which “hERG current change (%, negative = inhibition) at 10uM” value did it give?
Its value is -37.6%.

For O=C(COc1cccc2cccnc12)N/N=C1\SCC(=O)N1Cc1ccccc1, which “hERG current change (%, negative = inhibition) at 10uM” value is on record?
Its value is -44.8%.

How did the “hERG current change (%, negative = inhibition) at 10uM” value turn out when COc1ccc(NC(=O)C2CCCN(S(=O)(=O)c3ccc4[nH]c(=O)ccc4c3)C2)cc1 (stereo not shown) was run?
Its value is 9.08%.

With CC(NC(=O)c1ccc(CS(C)(=O)=O)cc1)c1ccc(-n2ccnc2)cc1 (stereo not shown) as the compound, how does the “hERG current change (%, negative = inhibition) at 10uM” value read?
The value was -1.32%.

For CCOc1cccc(C(=O)NC(=S)Nc2ccc(N3CCN(CC)CC3)cc2)c1, which “hERG current change (%, negative = inhibition) at 10uM” value is on record?
Its value is -72.1%.

With CCOc1ncccc1C(=O)NNC(=O)c1cccc(S(=O)(=O)Nc2ccc(OC)cc2)c1 as the compound, how does the “hERG current change (%, negative = inhibition) at 10uM” value read?
The value was 6.87%.

Which “hERG current change (%, negative = inhibition) at 10uM” value does the source give for COc1ccccc1N1CCN(CC(O)COc2ccc(C)c(C)c2)CC1.Cl (stereo not shown) here?
Its value is -55.9%.

For COc1ccc(-c2nnc(SCC(=O)N(C)C3CCS(=O)(=O)C3)n2N)cc1OC (stereo not shown), which “hERG current change (%, negative = inhibition) at 10uM” value is on record?
The value was 19.8%.

How did the “hERG current change (%, negative = inhibition) at 10uM” value turn out when CCCCCCN1C=CC(=C/C=C(\C#N)C(=O)OCC)C=C1 was run?
The value was -4.32%.

Which “hERG current change (%, negative = inhibition) at 10uM” value does the source give for O=C(CN1CCN(c2ccc(F)cc2)CC1)Nc1ccccc1Br here?
Its value is 12.5%.

With COc1ccc(N2CC(C(=O)N/N=C/c3ccc([N+](=O)[O-])cc3)CC2=O)cc1 (stereo not shown) as the compound, how does the “hERG current change (%, negative = inhibition) at 10uM” value read?
The value was -59.5%.

COC1CCCN(C(=O)c2ccc(OC3CCN(CCc4ccccc4)CC3)cc2)C1 (stereo not shown) was tested. Which “hERG current change (%, negative = inhibition) at 10uM” value did it give?
The value was -11.6%.

For COc1ccc(NC(=S)NCc2ccc(F)cc2)c(OC)c1, which “hERG current change (%, negative = inhibition) at 10uM” value is on record?
Its value is 1.54%.

Which “hERG current change (%, negative = inhibition) at 10uM” value does the source give for COc1ccc(NC(=O)Cn2c(=O)oc3cc(S(=O)(=O)N4CCCC4)ccc32)c(OC)c1 here?
Its value is 7.38%.

How did the “hERG current change (%, negative = inhibition) at 10uM” value turn out when O=C(Nc1ccc2nn(-c3ccccc3)nc2c1)c1ccco1 was run?
Its value is 7.51%.

How did the “hERG current change (%, negative = inhibition) at 10uM” value turn out when CC(=O)c1cccc(Nc2cc(C)nc3c(C)cc(C)cc23)c1.Cl was run?
Its value is -56.1%.

For CCCCOP(=O)(c1ccc(N(C)C)cc1)C(O)c1ccc(N(C)C)cc1 (stereo not shown), which “hERG current change (%, negative = inhibition) at 10uM” value is on record?
The value was -5.3%.

CN(Cc1ccc(Br)cc1)CC(O)COc1cccc(Br)c1 (stereo not shown) was tested. Which “hERG current change (%, negative = inhibition) at 10uM” value did it give?
Its value is -28.5%.

Which “hERG current change (%, negative = inhibition) at 10uM” value does the source give for Cc1nc(N2CCC(C)CC2)c2oc3ccccc3c2n1 here?
Its value is 6.63%.

For COc1ccc(Nc2ncnc3ccc([N+](=O)[O-])cc23)c(OC)c1, which “hERG current change (%, negative = inhibition) at 10uM” value is on record?
Its value is -0.867%.

With CCOCCn1c(CN2CCCC(C)C2)nc2c1c(=O)n(C)c(=O)n2C (stereo not shown) as the compound, how does the “hERG current change (%, negative = inhibition) at 10uM” value read?
Its value is 11.7%.

Which “hERG current change (%, negative = inhibition) at 10uM” value does the source give for COc1ccc(CC2(CO)CCN(Cc3cnn(-c4ccccc4)c3)CC2)cc1 here?
Its value is -77.6%.

COC(=O)COc1coc(CN2CCN(c3cccc(Cl)c3)CC2)cc1=O was tested. Which “hERG current change (%, negative = inhibition) at 10uM” value did it give?
Its value is -11.4%.

How did the “hERG current change (%, negative = inhibition) at 10uM” value turn out when COc1ccccc1S(=O)(=O)Cc1ccc(C(=O)NCCN2CCCCCC2)o1 was run?
Its value is 2.78%.

How did the “hERG current change (%, negative = inhibition) at 10uM” value turn out when CSc1ncc(C(=O)Nc2cccc(Cl)c2)c(C)n1 was run?
Its value is 10.9%.

How did the “hERG current change (%, negative = inhibition) at 10uM” value turn out when CCN1C(=O)[C@@H]2[C@@H](c3ccc(-c4ccc5c(c4)OCO5)cc3)N3CCCC[C@@]3(C(=O)OC)[C@@H]2C1=O.O=C(O)C(F)(F)F was run?
The value was 21%.

For O=C1OC(/C=C/c2ccc(Cl)cc2)=NC/1=C/c1ccco1, which “hERG current change (%, negative = inhibition) at 10uM” value is on record?
The value was 2.78%.

Which “hERG current change (%, negative = inhibition) at 10uM” value does the source give for O=C(C1COc2ccccc2O1)N1CCOCC1 (stereo not shown) here?
Its value is 10.5%.

Cc1ccc(CN2CCN(Cc3ccccn3)CC2CCO)cc1 (stereo not shown) was tested. Which “hERG current change (%, negative = inhibition) at 10uM” value did it give?
The value was -47.9%.

COc1cccc(-c2ccc(NC(=O)C3CCCN(Cc4ccco4)C3)cc2)c1 (stereo not shown) was tested. Which “hERG current change (%, negative = inhibition) at 10uM” value did it give?
Its value is 6.02%.

Which “hERG current change (%, negative = inhibition) at 10uM” value does the source give for c1ccc(-c2ccc(CN3C[C@@H]4C(c5ccccc5)C5(c6ccccc6)CC4(C5)[C@H]3c3ccccc3)cc2)cc1 (stereo partly shown) here?
The value was -5.02%.

For CC1(C)N=C2C(=[N+]1[O-])CCC/C2=N\O, which “hERG current change (%, negative = inhibition) at 10uM” value is on record?
Its value is 11.6%.

How did the “hERG current change (%, negative = inhibition) at 10uM” value turn out when COc1cc(NC(=O)COc2cccc3c2OC(C)(C)C3)cc(OC)c1OC was run?
Its value is -6.09%.

How did the “hERG current change (%, negative = inhibition) at 10uM” value turn out when OCCn1nc2c3ccccc3nc-2n(-c2ccccc2)c1=S was run?
The value was -9.49%.

Which “hERG current change (%, negative = inhibition) at 10uM” value does the source give for Cc1ccc(/C=C/C(=O)OCC(=O)NCCN2C(=O)CSC2=O)cc1 here?
The value was -17.9%.

With CC(C)c1ccc(NC2CCCN(C(=O)CCN3CCOCC3)C2)cc1 (stereo not shown) as the compound, how does the “hERG current change (%, negative = inhibition) at 10uM” value read?
The value was 0.518%.
